Test results: ChEMBL document CHEMBL1157539, “Thousands of chemical starting points for antimalarial lead identification” (Nature, 2010)

What was measured:
Type in all cases: functional
Plasmodium falciparum [1] = assay: GSK_TCMDC: Inhibition of Plasmodium falciparum 3D7 in whole red blood cells, using parasite LDH activity as an index of growth. Test compounds present at 2uM
Plasmodium falciparum [2] = assay: GSK_TCMDC: Inhibition of Plasmodium falciparum Dd2 in whole red blood cells, using parasite LDH activity as an index of growth. Test compounds present at 2uM
HepG2 = assay: GSK_TCMDC: Percent inhibition of human HepG2 cell line. Test compounds present at 10uM.

SMILES	Inhibition (Plasmodium falciparum [1]) [%]	Inhibition (Plasmodium falciparum [2]) [%]	Inhibition (HepG2) [%]
COc1ccc2nccc(N(C)CC3(O)CCC(NCc4cc5c(cn4)OCCO5)CC3)c2n1.Cl (stereo not drawn)	99	14	1
O=C(/C=C/c1ccc(Cl)c(Cl)c1)NC1CCN(CCNC(=O)c2cccc(Cl)c2)CC1.O=C(O)C(F)(F)F	100	45	22
CC1(CCc2ccccc2)N=C(N)N(Cc2ccccc2)C(=O)C1c1ccc(Cl)c(Cl)c1.O=C(O)C(F)(F)F (stereo not drawn)	97	96	100
Cc1[nH]c2ccc(-c3ccc(N(C)C)cc3)cc2c(=O)c1Cl	97	96	0
CC(C)c1cccc(C(C)C)c1NC(=O)NNC(=O)c1ccc(CCN2CCC(c3nc(COCC(F)(F)F)c(-c4ccc(F)cc4)o3)CC2)cc1	88	34	61
Cc1cc(OCCN2CCCCC2)ccc1NC(=O)c1cccc2c(=O)n(Cc3ccc(Cl)cc3)cnc12	88	56	100
O=C(NCCN1CCCC1)c1cc(-c2ccc(Cl)c(O)c2)c(-c2ccncc2)o1	92	0	0
OC(CNc1ccnc(Nc2cccc(CCN3CCOCC3)c2)n1)c1ccccc1 (stereo not drawn)	100	14	34
Cc1cccc(NC(=O)NCc2ccccc2)n1	97	2	14
COc1ccc(-c2ccc(S(=O)(=O)Nc3cc4c(cc3OC(C)C)CCNCC4)cc2)cc1.Cl	86	0	16
O=C(/C=C/c1ccccc1O)NCCCCCN1CCC(c2c[nH]c3ccccc23)CC1	95	1	7
O=C(NCC1CCC(C(=O)NC2CCCc3ccccc32)CC1)c1ccc(O)c(-c2cccc([N+](=O)[O-])c2)c1 (stereo not drawn)	99	97	2
COc1ccc(CCN(C)CCCOc2ccc(NC(=O)c3cccc4c(=O)c5ccccc5[nH]c34)cc2)cc1OC	94	45	80
CC(C)Cn1cc(C2CCN(CCN3CCC(CNC(=O)c4ccc(NC(=O)c5ccc(Cl)cc5)cc4)CC3)CC2)c2ccccc21	100	99	28
CC(C)C(NC(=O)c1c(F)cccc1F)C(=O)Nc1ccc(Cc2nc3ccccc3s2)cc1 (stereo not drawn)	86	55	0
Cc1cccc(CNc2nc(C)cc(NCCC(=O)NCCOc3ccccc3)n2)c1.O=C(O)C(F)(F)F	98	14	18
Br.C=CCN1Cc2c(O)cccc2C(c2ccc(O)c(O)c2)C1 (stereo not drawn)	97	6	0
COc1ccc(CNC2CCN(C)CC2)cc1-c1ccc(S(=O)(=O)NC2CCC2)c(F)c1.O=C(O)C(F)(F)F	100	97	96
O=C(Nc1cccc(Cl)c1N1CCOCC1)C(Cl)(Cl)Cl	96	95	3
COc1cc(CCNC(=N)/C=C/c2ccc(Cl)cc2)ccc1Cl.Cl	100	16	68
CN(c1ccc2c(c1)nc(Nc1ccc(Cl)cc1)n2C)c1ccnc(Nc2ccc(CS(C)(=O)=O)cc2)n1.Cl	97	52	91

SMILES	Inhibition (Plasmodium falciparum [1]) [%]	Inhibition (Plasmodium falciparum [2]) [%]	Inhibition (HepG2) [%]
Cc1cccc(Nc2nc(N)c3ccccc3n2)c1.Cl	99	49	1
OC(COCc1ccc(-c2ccccc2)cc1)CN1CCCCC1 (stereo not drawn)	99	75	13
Cc1cc(C2CCN(CCCCNC(=O)c3ccc(NC(=O)c4ccc(Cl)cc4)cc3)CC2)c(C)cc1OCc1cccnc1	100	90	39
O=C(CCc1cccc(O)c1)NCC(NCCCNc1cc(=O)c2ccccc2[nH]1)c1cc(Br)cc(Br)c1 (stereo not drawn)	86	37	0
O=C1NC(c2ccc(N3CCCCCC3)cc2)Nc2ccccc21 (stereo not drawn)	96	96	19
CN1CCC(NC(=O)c2cccc(Nc3cc(Nc4cccc(Br)c4)ncn3)c2)CC1	94	6	25
O=C(O)C(F)(F)F.c1ccc2c(c1)CN(Cc1ccsc1)CC1(CCN(Cc3c[nH]c4cnccc34)CC1)O2	87	75	38
COc1ccc(CN2CCC(NCc3cccc(C(F)(F)F)c3)CC2)cc1.O=C(O)C(F)(F)F	99	8	6
COc1ccc2ncc(F)c(CCN3CCC(NCc4cc(F)c5c(c4)OCCO5)CC3)c2n1.Cl	100	67	15
CN(c1ccc(NC(=O)Nc2cc(C(F)(F)F)ccc2F)cc1)c1ccnc(NCCN2CCOCC2)n1.O=C(O)C(F)(F)F	97	73	67
Cn1cnc(CCNC(=O)c2ccc(-c3ccc(-c4nc5cc(F)ccc5[nH]4)cc3)cc2)c1	92	15	17
CC(Oc1ccc(Cl)cc1Cl)c1nc(-c2ccc(NC(=O)c3ccco3)cc2)no1 (stereo not drawn)	92	82	7
Cc1cc(Cc2ccc(S(=O)(=O)c3cc4c(cc3O)CCN(C)CC4)cc2)ccc1Cl.Cl	96	12	7
Nc1cccc(CNCc2cccc(-c3ccc(-c4nc5ccccc5[nH]4)cc3)c2)c1.O=C(O)C(F)(F)F	100	92	0
CN1CCC(Oc2ccc(CN3CC[C@H](NC(=O)c4ccc(Cl)c(F)c4)C3)c3ccccc23)C1.O=C(O)C(F)(F)F (stereo partly drawn)	100	65	51
Cl.N=C(N)NN=Cc1c2ccccc2c(Cl)c2ccc(Cl)cc12	98	89	97
O=C(Nc1cccc(CN2CCCN(Cc3cccc(Cl)c3)CC2)c1)c1ccc(-c2ccccc2)cc1.O=C(O)C(F)(F)F	86	14	44
CS(=O)(=O)CCNCc1ccc(-c2ccc3c(Nc4ccc(F)cc4Cl)ccnc3c2)o1	100	98	29
O=C(Nc1cccc(-c2ccc(-c3nc4ccccc4[nH]3)cc2)c1)c1ccncc1	100	58	30
O=C(Nc1ccccc1Cl)c1cc2ccccc2cc1O	94	72	2
O=C(/C=C/c1ccc(Cl)cc1Cl)N1CCC(CCN2CCC(c3c[nH]c4ccccc34)CC2)CC1	98	37	94

SMILES	Inhibition (Plasmodium falciparum [1]) [%]	Inhibition (Plasmodium falciparum [2]) [%]	Inhibition (HepG2) [%]
COc1ccc2nccc([C@@H](O)CN3CCC(NCc4cc5cc([N+](=O)[O-])ccc5[nH]4)CC3)c2c1.O=C(O)C(=O)O	99	57	29
CN1CCN(Cc2cccc(-c3ccc4c(Nc5ccc(F)cc5Cl)ccnc4c3)c2)CC1	100	100	20
N#Cc1cccc(NC(=O)Nc2ccc(CC(=O)N3CCc4cc(Cl)c(N5CCN(C/C=C/c6ccccc6)CC5)cc43)cc2)c1	91	61	0
O=C(O)C(F)(F)F.OCC1CCN(Cc2cccc(-c3cccc(-c4nc5cc(C(F)(F)F)ccc5[nH]4)c3)c2)CC1	100	100	24
Cc1ccc2c(-c3ccc([N+](=O)[O-])o3)cc(C)nc2c1	95	47	20
CC(=O)Nc1ccc(CN2Cc3ccc(NC(=O)Nc4ccc(Oc5ccccc5)cc4)cc3C2)s1	91	25	9
COc1ccc2nc3cc(Cl)ccc3c(NCCN(C)C)c2c1	100	100	4
CCCCCCNC(=O)C1Cc2c([nH]c3ccc(C)cc23)C2(CCN(CCc3ccccc3)CC2)N1 (stereo not drawn)	85	24	31
Cc1cc(N[C@@H](Cc2ccccc2)C(=O)Nc2ccccc2)nc(NCCc2ccccc2)n1.O=C(O)C(F)(F)F	100	87	8
O=C(Nc1ccc([N+](=O)[O-])cc1)Nc1cc(C(F)(F)F)ccc1F	89	46	8
CCC(C)(C)c1ccc(N2C(N)=NC(N)=NC2(C)C)cc1.Cl	91	4	40
Br.COc1ccc(CCON2C(=N)N=C(N)NC2(C)C)cc1OC	96	93	64
COc1cccc(NC(=O)Nc2cc(C)nc3ccccc23)c1	100	48	2
NC(=O)c1cnc2cc(-c3ccncc3)cc(Nc3ccc(NC(=O)C4CCCCC4)cc3)c2c1	98	99	58
CNS(=O)(=O)CCNCc1ccc(-c2ccc3ncnc(Nc4ccc(OCc5ccccc5)cc4)c3c2)o1	100	26	19
CCc1ccc(C(=O)NC(=O)c2ccccc2O)cc1	95	84	0
COc1ccc(C#Cc2ccc(-c3c(C)[nH]c(C)c(Cl)c3=O)cc2)cc1	97	97	0
CC1(C)C2C=C(CN3CCC(NC(=O)Nc4ccc(Cl)c(Cl)c4)CC3)C1CC2 (stereo not drawn)	100	33	28
O=C(N[C@H]1CCN(Cc2ccc(OCCCN3CCCCC3)cc2)C1)c1cc(Cl)cc(Cl)c1	99	35	13
